Measurements from the supplement of paper PMC12067926.
A number with no mark means an inactive call.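 Rule for the calls: active = growth AUC significantly below the DMSO wells by Dunnett test; inactive = the rest.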

Experiments:
Experiment in all cases: relative growth (AUC of 72 h growth curve relative to DMSO control, dAUC) (ratio); higher = more growth (less inhibition), active = hit call of the paper
Settings in all cases: 20 µM
[1] = system: Aeromonas 1 (Aeromonas sp. AE235)
Procedure, shortened: (§1)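 Whole sediment communities and bacterial isolates from Icelandic stream sediments and Silwood Park soil were brought to carrying capacity in Luria–Bertani medium. They were then diluted 1:100 into 96-well plates with each chemical at 20 µM in 1% DMSO, and A600 was recorded every hour for 72 h. The area under each growth curve, integrated by spline, was averaged across three biological replicates. This figure, divided by the mean of the DMSO controls, gives relative growth (dAUC).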

[2] = system: Aeromonas 2 (Aeromonas sobria)
Procedure, shortened: as §1

[3] = system: Aeromonas 3 (Aeromonas popoffii)
Procedure, shortened: as §1

[4] = system: Argrobacterium 1 (Agrobacterium sp.)
Procedure, shortened: as §1

[5] = system: Arthrobacter 1 (Arthrobacter humicola)
Procedure, shortened: as §1

[6] = system: Arthrobacter 2 (Arthrobacter humicola)
Procedure, shortened: as §1

[7] = system: Arthrobacter 3 (Arthrobacter sp.)
Procedure, shortened: as §1

Community 10 = system: Community 10
Procedure, shortened: as §1

Community 4 = system: Community 4
Procedure, shortened: as §1

Community 6 = system: Community 6
Procedure, shortened: as §1

Compound	relative growth [1]	relative growth [2]	relative growth [3]	relative growth [4]	relative growth [5]	relative growth [6]	relative growth [7]	relative growth (Community 10)	relative growth (Community 4)	relative growth (Community 6)
CO/N=C(/C(=O)OC)c1ccccc1CO/N=C(\C)c1cccc(C(F)(F)F)c1	0.966	0.929	0.961	1.07	0.928	0.876	0.97	0.708	0.822	0.809
O=[N+]([O-])c1cc(C(F)(F)F)c(Cl)c([N+](=O)[O-])c1Nc1ncc(C(F)(F)F)cc1Cl	1.04	0.00203 (active)	0.00448 (active)	0.0123 (active)	0.035 (active)	0.0116 (active)	0.0138 (active)	0.534 (active)	0.614 (active)	0.498 (active)
CC(Oc1ccc(Oc2nc3ccc(Cl)cc3o2)cc1)C(=O)O (stereo not given)	1.02	1.01	1.04	1.01	1.08	0.93	1.01	1.15	0.991	1.07
CCCSP(=O)(OCC)Oc1ccc(Br)cc1Cl (stereo not given)	1.02	1.02	0.994	1.12	0.894	0.745	0.973	0.705	0.833	0.83
C/C(=N\C#N)N(C)Cc1ccc(Cl)nc1	0.986	1.01	1.04	0.965	1.03	0.972	0.973	1.15	1	1.05
CCNc1nc(Cl)nc(NC(C)C)n1	0.965	0.972	0.992	1.01	0.902	1.03	0.968	1.04	1.05	1.01
Cc1cc(C2CC2)nc(Nc2ccccc2)n1	1.01	0.948	1.05	0.93	0.989	0.898	0.542 (active)	0.995	0.978	1
Nc1c([N+](=O)[O-])ccc(Oc2ccccc2)c1Cl	0.959	0.953	0.961	0.972	0.894	0.826	0.957	0.833	0.851	0.856
CCCC(Cn1cncn1)c1ccc(Cl)cc1Cl (stereo not given)	0.932	0.996	1.01	1.15	1	1.02	0.987	0.973	1.11	1.06
COCC(=O)N(c1c(C)cccc1C)[C@H](C)C(=O)OC	0.971	1.01	1.02	1	0.981	1.03	1.04	0.999	1.21	1.08
COC(=O)c1ccccc1S(=O)(=O)NC(=O)Nc1nc(C)nc(OC)n1	1.02	1.01	1.07	0.964	1.16	1.14	1.01	1.23	1.16	1.12
CC(C)(C)C(O)(CCc1ccc(Cl)cc1)Cn1cncn1 (stereo not given)	0.916	0.917	1.01	0.949	0.544 (active)	0.232 (active)	0.39 (active)	0.835	0.913	0.878
CNC(=O)CSP(=S)(OC)OC	0.944	0.984	0.967	1.02	1.04	0.992	0.978	0.887	0.765	0.957
CCOc1ccc(C(C)(C)COCc2cccc(Oc3ccccc3)c2)cc1	1.01	1.02	1.02	1.04	1.01	0.801	0.816	1.02	0.901	0.979
N#CCNC(=O)c1cnccc1C(F)(F)F	1.01	0.97	1.03	0.992	0.965	0.882	0.96	0.928	0.954	0.919
CCN(CC)c1nc(C)cc(OP(=S)(OC)OC)n1	1	0.982	1.02	1.04	0.998	0.924	0.956	0.843	1.01	0.982
CNC(=O)ON=C(C)SC	0.953	0.974	1.01	0.974	0.962	1.01	0.971	1.14	1.09	1.05
C[N+](C)(C)CCCl	0.996	0.944	0.977	1.01	1.05	1	0.987	0.819	0.978	0.92
COCc1cnc(C2=NC(C)(C(C)C)C(=O)N2)c(C(=O)O)c1 (stereo not given)	0.932	0.973	1	1	0.954	1.01	0.931	0.96	0.84	0.937
O=C(O)CNCP(=O)(O)O	0.998	1	1.03	1.01	0.952	1.04	1.04	0.952	1.03	1.07
CO/C=C(/C(=O)OC)c1ccccc1COc1cccc(C(F)(F)F)n1	0.992	0.905	0.97	1.06	0.923	0.886	1.02	0.887	0.935	0.929
C[C@@H]1[C@@H](c2ccc(Cl)cc2)SC(=O)N1C(=O)NC1CCCCC1	1.02	1.02	1.01	1.04	0.906	0.925	1.02	1.03	0.946	1.02
CCCCOC(=O)[C@H](C)Oc1ccc(Oc2ccc(C#N)cc2F)cc1	1.04	1.07	1.05	1.11	1.11	0.875	0.882	0.88	1.03	1.03
Cc1ccc(/N=C/N(C)/C=N/c2ccc(C)cc2C)c(C)c1	0.991	0.995	1	0.984	0.964	0.821	1.04	0.922	0.905	0.969
O=C(NCCc1ncc(C(F)(F)F)cc1Cl)c1ccccc1C(F)(F)F	0.997	0.977	0.973	1.13	0.873	0.931	1.01	0.806	0.994	0.939
Cc1nnc(-c2ccccc2)c(=O)n1N	0.991	0.975	0.993	1.03	0.986	0.946	1.04	0.899	0.882	0.909
COP(=S)(OC)Oc1ccc(SC)c(C)c1	1.02	0.974	1.03	1.05	1.17	0.942	1.01	0.993	0.985	1.05
CS(=O)(=O)NC(=O)c1cc(Oc2ccc(C(F)(F)F)cc2Cl)ccc1[N+](=O)[O-]	1.02	1.02	1.03	1.02	0.905	1.07	1.05	1.09	1.02	1.03
Cc1cc(C)c(C2=C(OC(=O)CC(C)(C)C)C3(CCCC3)OC2=O)c(C)c1	1.09	0.978	1.05	1.11	0.927	0.864	0.789	0.848	1.19	0.917
